{"source": "PubChem BioAssay AID651804", "about": "(National Center for Advancing Translational Sciences (NCATS), 2012)", "note": "Hit rate of the full screen: of about 1,200 compounds, about 20 (2%) were called active. Another 23% or so got no clear call; they are omitted. This excerpt belongs to a sample that is enriched for actives. A number with no mark means an inactive call. Calls follow the shape of the dose curve; as a rule, active = well fitted inhibition curve with a large enough effect; inconclusive = small, poorly fitted or top-dose-only effect; inactive = no such curve, though single readings can be large or run the other way. Potency is read from the fitted curve at half-maximal effect."}
{"molecular_target": "Transcriptional regulator ERG (Homo sapiens) (UniProt P11308)", "sequence (P11308 whole entry, looked up, the tested form may be a part)": "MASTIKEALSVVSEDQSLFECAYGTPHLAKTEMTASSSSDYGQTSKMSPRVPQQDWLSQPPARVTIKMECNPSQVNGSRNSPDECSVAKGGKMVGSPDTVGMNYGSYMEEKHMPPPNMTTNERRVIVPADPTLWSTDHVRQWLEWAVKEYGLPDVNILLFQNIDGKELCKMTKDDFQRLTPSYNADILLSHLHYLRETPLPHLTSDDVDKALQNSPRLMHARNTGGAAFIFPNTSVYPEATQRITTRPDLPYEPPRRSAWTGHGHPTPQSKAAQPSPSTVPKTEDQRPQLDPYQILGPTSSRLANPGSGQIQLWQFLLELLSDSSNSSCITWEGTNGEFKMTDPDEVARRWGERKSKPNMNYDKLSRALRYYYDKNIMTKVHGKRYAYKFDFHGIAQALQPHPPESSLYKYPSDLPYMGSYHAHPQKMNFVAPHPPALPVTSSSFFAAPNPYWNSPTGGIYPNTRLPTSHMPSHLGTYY", "test": "qHTS for Small Molecule Inhibitors of the ERG Ets/DNA interaction: HTRF assay against cherry picks", "settings": "His-ERG Ets domain with biotin-DNA; series mostly up to 154 µM; activity change, negative = inhibition: at the top concentration", "excerpt": "The Ets family of proteins is a family of ~30 conserved transcription factors defined by the presence of an ~85 amino acid domain referred to as the Ets domain, which mediates sequence-specific DNA binding to a core DNA element GGAA/T.The Ets family member ERG has been linked to several neoplasms. […] More extensive studies of the effects of over-expression of ERG in prostate cells have recently been carried out and have shown that over-expression of ERG results in increased invasion. […] We will carry out a high throughout screen to identify inhibitors of the interaction between ERG and DNA using a fluorescence polarization (FP) assay with a His-tagged ERG Ets domain and fluorescently-labeled DNA probes to develop small molecule inhibitors of this interaction as probes to test this hypothesis and lay the groundwork for the development of targeted therapies against ERG. This is the counterscreen against the cherry picks. NIH Molecular Libraries Probe Production Network [MLPCN] NIH Chemical Genomics Center [NCGC] Grant: NS066464 PI Name: John Bushweller, University of Virgina\n2 ul of protein solution (200 nM ERG domain in 300mM KCl, 50mM Tris-HCl, 1mM EDTA, 1mM DTT, pH 7.5); 20 nl Control plate and compound library plate; 2 ul of 200 nM biotin-DNA; incubate for 10 min at RT; 1 ul of anti-His antibody conjugated to the long-life fluorescent cryptate donner […] (5ng/ul) and streptavidin conjugated to the acceptor compound […] (0.2 ng/ul) mix; incubate 10 min and measure FRET (Excitation = 320 nm, Emission = 615, 665 nm).", "units": {"activity change, negative = inhibition": "%"}}
{"smiles": "CCC(Oc1ccccc1F)C(=O)NCCCn1ccnc1", "note": "(stereo unspecified)", "activity change, negative = inhibition": -4.46}
{"smiles": "Nc1cccc2nc3ccccc3cc12", "Potency": "50.1 µM (active)"}
{"smiles": "CC(=O)c1ccc(OCc2ccc(Oc3c(Cl)cccc3[N+](=O)[O-])cc2)cc1", "activity change, negative = inhibition": -23.2}
{"smiles": "Cc1ccc(N(CCCCN2C(=O)c3ccccc3C2=O)C(=O)c2ccc(Cl)s2)cc1", "activity change, negative = inhibition": -1.7}
{"smiles": "COCCNC(=O)Cn1c(=O)n(CCCC(=O)NCc2ccc3c(c2)OCO3)c(=O)c2sccc21", "activity change, negative = inhibition": -28.9}
{"smiles": "O=C(OCC(=O)c1ccc(Cl)s1)c1cncc(Br)c1", "activity change, negative = inhibition": -17.7}
{"smiles": "CC(=O)OCC(=O)C1=CCC2C3CCC4=CC(=O)C=CC4(C)C3(F)C(OC(C)=O)CC12C", "note": "(stereo unspecified)", "activity change, negative = inhibition": -16.2}
{"smiles": "COc1ccc(C(=O)NCc2ccc(OCCN(C)C)cc2)cc1OC", "activity change, negative = inhibition": -16.1}
{"smiles": "CC(=O)NC(CC(=O)Nc1nc(-c2ccccc2)c(C(C)=O)s1)c1ccccc1", "note": "(stereo unspecified)", "activity change, negative = inhibition": -23}
{"smiles": "Cc1cc(C)cc(-n2ccnc2SCC(=O)Nc2ccc(C)c(Cl)c2)c1", "activity change, negative = inhibition": -25.1}
{"smiles": "COC(OC)c1nc(SCC(=O)Nc2cccc(Cl)c2)ncc1C(=O)O", "activity change, negative = inhibition": -14}
{"smiles": "Cc1ccc2nc3c(c(N)c2c1)CCN3C", "activity change, negative = inhibition": -20.7}
{"smiles": "Cc1cc(C)c(S(=O)(=O)N2CCN(C(=O)N3CCOCC3)CC2)c(C)c1", "activity change, negative = inhibition": 1.33}
{"smiles": "COc1ccc(NC2CCCN(C(=O)C3(C)CCCCC3)C2)cc1OC", "note": "(stereo unspecified)", "activity change, negative = inhibition": -11.5}
{"smiles": "COC(=O)Cc1ccc(NC(=S)NC(C)(C)C)cc1", "activity change, negative = inhibition": -5.89}
{"smiles": "Cc1cccc(/C=N/NC(=O)NC23CC4CC(CC(C4)C2)C3)n1", "activity change, negative = inhibition": -19.3}
{"smiles": "CN(C)c1nc2n(c(=S)n1)CCS2", "activity change, negative = inhibition": -23.1}
{"smiles": "Cc1ccc(NC(=O)c2cc3cc(OC(F)(F)F)ccc3[nH]2)cc1", "activity change, negative = inhibition": -19}
{"smiles": "COc1ccc(CNC(=O)CN2C(=O)NC3(CCCCCC3)C2=O)cc1OC", "activity change, negative = inhibition": -24.8}
{"smiles": "COc1ccc(-c2cc(N)n(S(=O)(=O)Cc3ccccc3)n2)c(OC)c1", "activity change, negative = inhibition": -25}
{"smiles": "COc1cc(OC)cc(C(=O)NCC(=O)OCc2csc(-c3ccccc3)n2)c1", "activity change, negative = inhibition": 34.1}
{"smiles": "O=C(Nc1ccccc1)Nc1ncc([N+](=O)[O-])s1", "Potency": "39.8 µM (active)"}
{"smiles": "CCN(CC)c1ccc([N+](=O)[O-])cc1C(=O)O", "activity change, negative = inhibition": -28}
{"smiles": "Cc1ccc(COC(=O)CCN=C2NS(=O)(=O)c3ccccc32)cc1", "activity change, negative = inhibition": -23.1}
{"smiles": "COc1ccc(-c2n(CC(=O)OC3CC(C)CCC3C(C)C)c3ccccc3[n+]2C)cc1", "note": "(stereo unspecified)", "activity change, negative = inhibition": -5.73}
{"smiles": "CCCC(=O)Nn1cnc2c(c1=O)C1(CCCCC1)Cc1ccccc1-2", "activity change, negative = inhibition": -1.01}
{"smiles": "CCN(CC(=O)Nc1ccccc1C(F)(F)F)C(=O)c1ccc(N2C(=O)CCC2=O)cc1", "activity change, negative = inhibition": -29.6}
{"smiles": "COc1ccc(CNC(=O)COC(=O)CCOc2ccccc2)cc1", "activity change, negative = inhibition": -27.1}
{"smiles": "Cc1cccc(C(=O)NCCNc2nc3cc(C)c(C)cc3cc2C)c1", "activity change, negative = inhibition": -17.8}
{"smiles": "CNC(=O)C(=O)NCCN1CCN(C(=O)c2ccc([N+](=O)[O-])cc2)CC1", "activity change, negative = inhibition": -38.6}
{"smiles": "CCc1cc(C(=O)OC)c(NC(=O)CN2CCN(C(=O)C3CCCO3)CC2)s1", "note": "(stereo unspecified)", "activity change, negative = inhibition": 7.69}
{"smiles": "CCn1c(CSc2ncn[nH]2)nc2cc(C(=O)O)ccc21", "activity change, negative = inhibition": -12.9}
{"smiles": "c1ccc(Oc2ncnc3ccccc23)cc1", "activity change, negative = inhibition": -23.6}
{"smiles": "O=C1CCN(S(=O)(=O)c2ccc(Br)cc2)CCN1", "activity change, negative = inhibition": -26.1}
{"smiles": "C=CCn1c2ccccc2c2nnc(SCC(=O)NC(C(=O)OC)C(C)C)nc21", "note": "(stereo unspecified)", "activity change, negative = inhibition": -32.4}
{"smiles": "Nc1cccc(N2C(=O)c3cccc4c(N)ccc(c34)C2=O)c1", "Potency": "39.8 µM (active)"}
{"smiles": "Cc1ccc(S(=O)(=O)N2CCC[C@H]2C(=O)NC2CCCCC2)cc1", "activity change, negative = inhibition": -19.9}
{"smiles": "CCN(C(=O)COC(=O)c1ccc(=O)n(Cc2ccccc2)n1)C1CCS(=O)(=O)C1", "note": "(stereo unspecified)", "activity change, negative = inhibition": -38}
{"smiles": "CCn1cc(S(=O)(=O)Nc2ccc(Cl)cc2F)cn1", "activity change, negative = inhibition": -8.65}
{"smiles": "CCOc1ccc(NC(=O)CN(C)C(=O)c2ccccc2CCc2ccccc2)cc1OCC", "activity change, negative = inhibition": 3.66}
{"smiles": "CNC(=S)N/N=C/c1c(C)nn(-c2ccccc2)c1Cl", "activity change, negative = inhibition": -37.2}
{"smiles": "CCOc1ccccc1NC(=O)COc1ccc2ccc(=O)oc2c1", "activity change, negative = inhibition": 5.68}
{"smiles": "Cc1cc(C)cc(NC(=O)CCOc2ccccc2)c1", "activity change, negative = inhibition": -18.5}
{"smiles": "CC(C)(CNC(=O)CC1C(=O)NCCN1Cc1cccc(F)c1)N1CCOCC1", "note": "(stereo unspecified)", "activity change, negative = inhibition": -3.02}
{"smiles": "O=C(C1CCN(CCc2ccccc2)CC1)N1CCOCC1", "activity change, negative = inhibition": -17}
{"smiles": "COc1ccc(S(=O)(=O)NCC2CC3C=CC2C3)cc1OC", "note": "(stereo unspecified)", "activity change, negative = inhibition": -23.8}
{"smiles": "O=C(COc1ccccc1)Nc1ccc2c(c1)Cc1cc(NC(=O)COc3ccccc3)ccc1-2", "activity change, negative = inhibition": -25.6}
{"smiles": "Cc1cc(NC(=O)CCC(=O)N(CC(=O)NC2CCCC2)c2ccc(C)c(F)c2)no1", "activity change, negative = inhibition": 6.26}
{"smiles": "O=C(C1CC(=O)N(c2ccc(Cl)cc2)C1)N1CCCCCC1", "note": "(stereo unspecified)", "activity change, negative = inhibition": 0.955}
{"smiles": "O=C(COC(=O)c1cccc(-n2cnnn2)c1)c1ccccc1", "activity change, negative = inhibition": -11.8}
{"smiles": "Cc1cc2[nH]c3c(c[n+](C)c4ccccc34)c2cc1C", "Potency": "3.55 µM (active)"}
